Compounds with a hit are over-represented: about 2.8% of the library has one in this group of screens.
Fam108B counter – blocks mouse Fam108B hydrolase in RBBP9 counter-screen; recombinant Fam108B, FP-Rh probe fluorescence polarization; inhibition, % at 9.51 µM; hit rate 0.33% among 300,000;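 active = inhibition above the screen mean inhibition plus 3 SD, computed separately per campaign, cut at about 18% in these data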;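 also: inhibitors lower polarization as less probe binds the enzyme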
PAFAH1B2 FP inh – blocks human PAF acetylhydrolase 1b catalytic subunit 2; recombinant PAFAH1B2, FP-rhodamine activity probe, fluorescence polarization; inhibition, % at 3.39 µM; hit rate 1.2% among 340,000; AID 492953;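 active = inhibition above the mean of all tested compounds plus 3 SD, cut at about 24% in these data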;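 also: 0% = enzyme with DMSO and 100% = wells lacking PAFAH1B2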
Target sequence (P68402 whole entry, looked up): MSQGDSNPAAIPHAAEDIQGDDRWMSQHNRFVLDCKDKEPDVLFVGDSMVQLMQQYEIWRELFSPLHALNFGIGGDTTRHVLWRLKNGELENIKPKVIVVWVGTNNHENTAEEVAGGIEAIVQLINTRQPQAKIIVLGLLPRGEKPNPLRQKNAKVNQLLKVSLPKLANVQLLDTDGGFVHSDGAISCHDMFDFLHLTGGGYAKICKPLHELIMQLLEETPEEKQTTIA
PAFAH1B3 FP inh – inhibitors of human PAFAH1B3; recombinant PAFAH1B3, FP-rhodamine probe, fluorescence polarization; Q15102; AID 492972; hit rate 0.28% among 340,000; inhibition, % at 3.39 µM;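 active = inhibition above the screen-wide average of all tested compounds plus 3 SD, cut at about 25% in these data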;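 also: 0% = enzyme with DMSO only and 100% = wells lacking PAFAH1B3 protein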
Target sequence (Q15102 whole entry, looked up): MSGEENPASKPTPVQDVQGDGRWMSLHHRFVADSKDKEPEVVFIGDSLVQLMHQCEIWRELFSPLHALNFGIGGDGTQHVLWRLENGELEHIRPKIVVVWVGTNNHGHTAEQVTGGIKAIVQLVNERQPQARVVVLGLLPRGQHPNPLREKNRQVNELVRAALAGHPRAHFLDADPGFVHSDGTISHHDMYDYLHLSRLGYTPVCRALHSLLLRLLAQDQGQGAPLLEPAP
PME-1 inh – blocks human protein phosphatase methylesterase 1. Q9Y570. recombinant PME-1, FP-Rh probe fluorescence polarization. inhibition, % at 5.9 µM. hit rate 0.53% among 320,000;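 active = inhibition above the campaign mean of all compounds plus 3 SD, cut at about 26% in these data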;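 also: competitive labeling of PME-1 active site by serine hydrolase directed probe; 0% = PME-1 with DMSO and 100% = wells lacking PME-1 enzyme; inhibitors block probe labeling so polarization falls and inhibition rises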
PAFAH2 inh – PAFAH2 (human) inhibition; recombinant PAFAH2, FP-rhodamine activity probe, fluorescence polarization; inhibition, % at 3.39 µM; hit rate 0.99% among 340,000;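 active = inhibition above the mean over all tested compounds plus 3 SD, cut at about 30% in these data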;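 also: inhibitors block probe labeling of enzyme so polarization drops; 0% = enzyme with DMSO and 100% = wells lacking PAFAH2 protein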
pPAFAH FP inh – pPAFAH (human) enzyme inhibition; Q13093; recombinant pPAFAH, FP-rhodamine probe fluorescence polarization; inhibition, % at 3.39 µM; hit rate 1.5% among 330,000; AID 463082;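 active = inhibition above the mean inhibition across the screen plus 3 SD, cut at about 25% in these data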;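 also: inhibitors block binding of the rhodamine activity-based probe so polarization drops; 0% = enzyme with DMSO and 100% = wells lacking pPAFAH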
Active calls of the source: *; . = not tested or not shown.

SMILES	Fam108B counter	PAFAH1B2 FP inh	PAFAH1B3 FP inh	PME-1 inh	PAFAH2 inh	pPAFAH FP inh
COC(=O)c1cc(NS(=O)(=O)c2ccc(N3CCCCCC3)c([N+](=O)[O-])c2)cc(C(=O)OC)c1	6	33*	4	-10	6	9
Cc1ccc(S(=O)(=O)N2CCCCC2)cc1C(=O)OCC(=O)N1c2ccccc2NC(=O)C1(C)C	.	34*	6	.	8	7
C[C@H](CO)N1C[C@H](C)[C@H](CN(C)CC2CCCCC2)Oc2ccc(NS(=O)(=O)c3ccc(F)cc3)cc2CC1=O	.	4	11	.	5	30*
COc1ccccc1CN1CN(S(=O)(=O)c2ccccc2)c2nc3ccccc3nc21	-6	5	-2	-8	-5	14
CCCCn1c(=O)nc2n(-c3ccc(C)cc3)c3ccccc3cc-2c1=O	-3	-1	6	-2	-5	0
COc1ccc(Cc2nnc(SC(C)C(=O)Nc3ccc(C(N)=O)cc3)o2)cc1 (stereo not drawn)	1	2	6	2	3	2
CN=c1sc(C(=O)Nc2ccccc2)c(C)n1C	-7	4	2	-7	4	4
C[C@@H]1CN([C@H](C)CO)C(=O)c2cc(NC(=O)Cc3ccccc3)ccc2O[C@H]1CN(C)Cc1ccc(Oc2ccccc2)cc1	.	0	-3	.	4	25*
S=c1[nH]nc(-c2n[nH]c3c2CCC3)n1/N=C/C=C/c1ccco1	5	.	.	8	.	21
CC(C)(C)C(=O)NC(=S)Nc1cc(C(F)(F)F)ccc1N1CCOCC1	0	7	13	-3	4	33*
O=C(CCCOc1ccccc1)N1CCN(S(=O)(=O)c2ccc(Cl)cc2)CC1	-4	29*	9	-2	3	7
COc1cccc(NC(=O)CN2C(=O)NC(CCc3ccccc3)C2=O)c1 (stereo not drawn)	.	3	7	7	-1	-1
COCCNC(=O)C1Nc2ccc(C(F)(F)F)cc2C2C=CCC12 (stereo not drawn)	2	8	14	4	5	11
Cc1cc(O)c(C(=O)/C=C/c2ccc(C(C)C)cc2)c(=O)o1	.	28*	2	.	1	.
Cc1ccccc1CN1CCN(CC2CC2)CC1CCO (stereo not drawn)	1	-3	7	1	0	4
CCC(C)NC(=O)C1CCC(CNS(=O)(=O)c2cccc3nsnc23)CC1 (stereo not drawn)	0	2	8	-8	-42	-3
CC(C)(C)c1ccc(OCCCC(=O)NNC(=O)c2ccccc2O)cc1	4	27*	9	-3	0	28*
C/C(=N/OC(=O)C1CC12CCC2)c1ccc(Br)cc1 (stereo not drawn)	0	52*	5	-2	51*	5
CN(C(=O)CSc1nnc(-c2ccccc2F)n1N)C1CCCCC1	.	9	1	-3	-3	-4
COc1ccc(-c2[nH]ncc2CN2CCCC(C(=O)c3ccc(OC)cc3OC)C2)cc1 (stereo not drawn)	1	3	2	-2	-1	5
CCOc1cccc(CNc2nnnn2C)c1	2	1	9	-1	0	16
O=c1[nH]c(CN2CCN(c3ccc([N+](=O)[O-])cc3)CC2)nc2ccsc12	3	32*	-3	-24	-5	10
CC(=O)Nc1ccc(Nc2nc(C)c([N+](=O)[O-])c(Nc3ccccc3)n2)cc1	12	3	14	30*	6	17
Cc1ccc2c(c1)c1nnc(SCC(=O)Nc3ccc(N(C)C)cc3)nc1n2CC(=O)O	9	3	6	-2	1	7
O=C(CNC(=O)c1ccc(Br)o1)Nc1cccc(S(=O)(=O)N2CCOCC2)c1	1	5	8	-1	14	6
SMILES	Fam108B counter	PAFAH1B2 FP inh	PAFAH1B3 FP inh	PME-1 inh	PAFAH2 inh	pPAFAH FP inh
CC(C)C(=O)NC(c1ccccc1)c1cc([N+](=O)[O-])c2cccnc2c1O (stereo not drawn)	8	0	-4	4	9	34*
Cc1nn(CCCC(=O)NC2CCC(C)CC2)c(=O)c2nn(-c3ccccc3)c(C)c12 (stereo not drawn)	1	4	2	-4	-2	3
CC(C)(C)OC(=O)N1CCC(C(=O)Nc2ccc(C(=O)N3CCCCC3)cc2)CC1	.	4	17	.	-1	.
O=C(C[C@H]1C/C=C\C[C@@H](Cc2ccc(F)cc2)C(=O)OC[C@H]2CCCN2C1=O)N[C@@H](CO)Cc1ccccc1	.	35*	2	.	-3	7
O=C(O)c1[nH]c2ccc(Cl)cc2c1CC(=O)N1CCN(c2ccccc2)CC1	1	25*	6	-5	7	5
O=C(Nc1ccc(NS(=O)(=O)c2ccccc2)cc1)c1ccc(Cl)cc1	-18	-12	-12	-24	-20	10
CC(C(=O)O)N(C(=O)c1ccccc1)c1ccc(F)cc1 (stereo not drawn)	1	29*	9	-3	0	5
O=C(N/N=C/c1ccc([N+](=O)[O-])o1)c1sc2ccccc2c1Cl	0	13	12	12	6	31*
O=C1NC(c2ccccc2)=N/C1=C/c1ccco1	3	0	5	3	-1	12
Nc1cc(=O)[nH]c(SCC(=O)Nc2cc(S(=O)(=O)N3CCCCC3)ccc2Cl)n1	.	1	9	5	-4	2
COc1ccc(Cl)cc1NC(=O)CCN1C(=O)C2C3C=CC(C4CC34)C2C1=O (stereo not drawn)	0	6	-4	-6	-5	1
CC1(C)C(=O)N(CCN2CCC(C(=O)c3ccc(F)cc3)CC2)c2ccccc21	2	-1	5	-2	7	12
Cc1ccc(S(=O)(=O)N2CCOCC2)cc1C(=O)OCC(=O)c1ccc(Br)cc1	.	26*	-1	1	4	-5
CN1CCN(CCCNC(=O)c2ccc(/C=C3\Sc4ccccc4N(Cc4ccc(F)cc4)C3=O)cc2)CC1	.	2	10	.	-11	.
CSc1ccccc1NC(=O)CN(C)C(=O)c1ccc(-n2cccn2)cc1	.	0	8	3	-9	2
CC1COCC(C)N1C1=C(Cl)C(=O)c2ccccc2C1=O (stereo not drawn)	.	35*	44*	.	43*	.
COc1ccc(CN2C(=O)CC(C(=O)NCCc3ccc(S(N)(=O)=O)cc3)SC2=Nc2ccccc2)cc1 (stereo not drawn)	-4	1	9	-3	6	10
CN(C(=O)CSc1nc(-c2ccc(C(C)(C)C)cc2)c(C#N)c(=O)[nH]1)C1CCCCC1	-9	31*	3	-2	6	18
CCCc1cc(=O)oc2cc(C)cc(OCC(=O)NC(Cc3ccc(Cl)cc3)C(=O)O)c12 (stereo not drawn)	1	27*	3	5	-7	6
O=C(COc1cccc(Cl)c1)N/N=C\c1cc2ccccc2nc1Cl	-1	-3	3	-1	-5	0
CCOC(=O)c1cc(C)sc1NC(=O)CN1CCN(C(=O)C2CCCO2)CC1 (stereo not drawn)	0	3	-1	5	-4	27*
C=CCSC1=N/C(=C\c2sccc2C)C(=O)S1	0	0	5	-5	7	1
